Results on 9 compounds are retold here after PubChem BioAssay (Tox21).

A number with no mark means an inactive call. Records with an inconclusive call do not appear. The source made the active and inactive calls. Unless noted, calls follow the shape of the dose curve; as a rule, active = well fitted curve in the direction sought with a large enough effect in the repeat runs; inconclusive = weak or mixed curves; inactive = no such curve, though single readings can be large; an effect the other way counts as inactive or inconclusive.

A short description of test [1]: qHTS assay to identify small molecule antagonists of the estrogen receptor alpha (ER-alpha) signaling pathway using the BG1 cell line in the presence of 0.1 nM 17-beta-estradiol - cell viability counter screen (AID 1259241). Also: nearly all actives have a fitted effect of over 40% in size. The procedure, abridged: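 Viability in VM7Luc4E2 cells after 22 hr compound exposure under 0.1 nM 17beta-estradiol stimulation, by CellTiter-Fluor.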

The nature of test [2]: qHTS assay to identify small molecule antagonists of the androgen receptor (AR) signaling pathway using the MDA cell line in the presence of 0.5 nM R1881 - cell viability counter screen (AID 1259242). Also: nearly all actives have a fitted effect of over 45% in size. The procedure, abridged: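 R1881 at 0.5 nM final stimulated MDA-kb2 cells during 16 hr compound treatment at 37C. Cytotoxicity read: CellTiter-Fluor fluorescence after 30 min.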

A short description of test [3]: qHTS assay to identify small molecule HDAC inhibitors - cell viability counter screen (AID 1259365). Also: series mostly up to about 92 µM; nearly all actives have a fitted effect of over 50% in size. The procedure, abridged:
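Cytotoxicity was gauged in wild-type HCT-116 cells after a brief 2hr treatment with DMSO-dissolved compounds at 37C and 5% CO2, using CellTiter-Glo luminescence developed for 30min at room temperature.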

The nature of test [4]: qHTS assay to identify small molecule agonists of the sonic hedgehog signaling (Shh) pathway - cell viability counter screen (AID 1259366). Also: nearly all actives have a fitted effect of over 50% in size. Also: potency is read from the fitted curve at half-maximal effect. The procedure, abridged: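 Stable Gli1-Luc NIH/3T3 clone, 2,000 cells/well. Compound exposure 24hr at 37C. Read-out: CellTiter-Fluor fluorescence.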
Background: Quantitative high-throughput screening tests each substance at several concentrations.

Test [5] can be described thus: qHTS assay to identify small molecule antagonists of the sonic hedgehog signaling (Shh) pathway - cell viability counter screen (AID 1259367). Also: nearly all actives have a fitted effect of over 55% in size. The procedure, abridged:
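Using CellTiter-Fluor, viability of Gli1-Luc reporter 3T3 cells is read by fluorescence in the wells used for the Shh luciferase assay. Treatment lasts 23 hr with conditioned medium, then reagent 1 hr at 37C.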

The nature of test [6]: qHTS assay to identify small molecule agonists of the sonic hedgehog signaling (Shh) pathway (AID 1259368; calls by dose curve;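 also: NIH/3T3-derived 3T3Gli1-Luc cells carrying a stable Gli1-driven firefly luciferase reporter; series mostly up to about 92 µM; nearly all actives have a fitted effect of over 15% in size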). The procedure, abridged: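 Mouse fibroblast (NIH/3T3) reporter cells with stably integrated Gli1-Luc were treated 24 hr with compound; firefly luciferase luminescence served as the read-out.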
Test [7] in a line: qHTS assay to identify small molecule antagonists of the sonic hedgehog signaling (Shh) pathway (AID 1259369; calls by dose curve; also: nearly all actives have a fitted effect of over 45% in size; also: potency is read from the fitted curve at half-maximal effect). The procedure, abridged:
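Conditioned medium drives Shh signalling in 3T3Gli1-Luc cells; compounds in DMSO co-applied, 24hr at 37 C, then luciferase luminescence.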

Test [8] in a line: qHTS assay to identify small molecule agonists of the androgen receptor (AR) signaling pathway in the presence of an antagonist - cell viability counter screen (AID 1259379).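 Also: MDA-kb2 human breast cancer cells carrying an MMTV luciferase reporter; series mostly up to about 92 µM; nearly all actives have a fitted effect of over 25% in size.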 The procedure, abridged:
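A CellTiter-Fluor read-out measured viability of MDA-kb2 reporter cells (MMTV promoter with AR and GR response elements). Treatment: nilutamide 3.0uM final with compounds at 15 concentrations, 16 hr, 37C, 0% CO2.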

Test [9] can be described thus: qHTS assay to identify small molecule agonists of the estrogen receptor beta (ER-beta) signaling pathway - cell viability counter screen (AID 1259380). Also: nearly all actives have a fitted effect of over 30% in size. Also: potency is read from the fitted curve at half-maximal effect. The procedure, abridged:
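Cells used were ER-beta-UAS-bla HEK293T in medium with 2% charcoal-stripped FBS. They were treated for 16 hr at 37C. Viability came from CellTiter-Glo luminescence.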

Test [10] in a line: qHTS assay to identify small molecule antagonists of the estrogen receptor beta (ER-beta) signaling pathway - cell viability counter screen (AID 1259382). Also: series mostly up to about 92 µM; nearly all actives have a fitted effect of over 55% in size. The procedure, abridged:
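Agonist-stimulated (1nM E2) ER-beta-UAS-bla HEK293T cells are incubated with library compounds for 16 hr at 37C. Cell viability is then assessed in the reporter-assay wells by adding CellTiter-Glo and reading luminescence after 30 min.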

The nature of test [11]: qHTS assay to identify small molecule agonists or antagonists of the thyroid stimulating hormone receptor (TSHR) signaling pathway - wild type cell line counter screen (AID 1259384; calls by dose curve). The procedure, abridged: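 Counter screen in untransfected Hek293: compounds (15-point titration, triplicate) plus phosphodiesterase inhibitor Ro20-1724 added after 18 h plating; 30 min RT. Intracellular cAMP via competitive d2/cryptate immunoassay, 1 h incubation.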

In test [12] the target is Thyrotropin receptor (Homo sapiens) (UniProt P16473). Briefly: qHTS assay to identify small molecule antagonists of the thyroid stimulating hormone receptor (TSHR) signaling pathway (AID 1259385; calls by dose curve; also: nearly all actives have a fitted effect of over 20% in size). The procedure, abridged:
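Antagonist mode: compound-treated TSHR-expressing HEK293 cells were stimulated with 1.5 ng/mL TSH (final) in presence of Ro20-1724 for 30 min at RT. HTRF cAMP detection after 1 h; each compound tested at 15 concentrations, triplicate.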

Test [13] can be described thus: qHTS assay to identify small molecule HDAC inhibitors (AID 1259364). Also: potency is read from the fitted curve at half-maximal effect.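 Also: wild-type HCT-116 cells with endogenous class I/II HDAC activity; nearly all actives have a fitted effect of over 45% in size.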 As to activity change, negative = inhibition: top concentration of the series differs between compounds. The procedure, abridged:
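Relative class I and II HDAC activity is taken from the luminogenic signal in HCT-116 cells, with compound exposure 2 hr and reagent development 30 min at room temperature.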

Test [14] deals with Estrogen receptor beta (Homo sapiens) (UniProt Q92731). Briefly: qHTS assay to identify small molecule agonists of the estrogen receptor beta (ER-beta) signaling pathway (AID 1259377; active = well fitted activation curve with a large enough effect in the signal ratio in the repeat runs, not every such curve was filed as active; the % refers to the signal ratio). The procedure, abridged:
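Measured by fluorescence intensity from a B/G FRET beta-lactamase substrate (2 h, room temperature) in ER-beta-UAS-bla HEK293T cells treated with DMSO-dissolved compounds for 16 hr at 37C and 5% CO2.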

Test [15] can be described thus: qHTS assay to identify small molecule phospholipidosis (PLD) inducers (AID 1259344; active = well fitted curve in the direction sought with a large enough effect; an effect the other way counts as inactive or inconclusive). The procedure, abridged:
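Fluorescent phospholipid staining (LipidTOX Red) measured by automated microscopy in fixed HepG2 cells after 24 h treatment; nuclei counterstained with Hoechst 33342; amiodarone as reference inducer.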

Test [16] concerns the target Estrogen receptor beta (Homo sapiens) (UniProt Q92731). The test can be described thus: qHTS assay to identify small molecule antagonists of the estrogen receptor beta (ER-beta) signaling pathway (AID 1259378; active = well fitted inhibition curve with a large enough effect in the signal ratio in the repeat runs, not every such curve was filed as active; the % refers to the signal ratio). The procedure, abridged: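 Antagonist mode: compounds added to beta-lactamase reporter HEK293T ER-beta-UAS cells stimulated with E2 (1nM final), 16 hr at 37C. LiveBLAzer B/G FRET substrate, 2 hours room temperature, fluorescence read-out.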

For test [17], the target named is Androgen receptor (Homo sapiens) (UniProt P10275). The test can be described thus: qHTS assay to identify small molecule agonists of the androgen receptor (AR) signaling pathway in the presence of an antagonist (AID 1259381; calls by dose curve; also: nearly all actives have a fitted effect of over 15% in size). The procedure, abridged:
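Using human MDA-kb2 cells with an MMTV promoter–luciferase construct (AR and GR response elements), agonist activity is scored under 3.0uM nilutamide (final) co-treatment; 16hr incubation, 37C, luminescence readout via ONE-Glo.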

For test [18] the target is unchanged. Briefly: qHTS assay to identify small molecule antagonists of the androgen receptor (AR) signaling pathway using the MDA cell line in the presence of 0.5 nM R1881 (AID 1259243). Also: nearly all actives have a fitted effect of over 50% in size. The procedure, abridged:
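We exposed MDA-kb2 cells to compounds under 0.5 nM R1881 stimulation for 16 hr at 37C and quantified MMTV-driven luciferase by luminescence.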

Test [19] addresses Estrogen receptor (Homo sapiens) (UniProt P03372). Briefly: qHTS assay to identify small molecule antagonists of the estrogen receptor alpha (ER-alpha) signaling pathway using the BG1 cell line in the presence of 0.1 nM 17-beta-estradiol (AID 1259244). Also: nearly all actives have a fitted effect of over 50% in size. The procedure, abridged: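 VM7Luc4E2; 4xERE-luciferase; 0.1 nM E2 final; 22 h co-incubation, 37C; ONE-Glo luminescence after 30 min at room temperature.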
% is scaled to controls: 0 for no effect and ±100 for the full control effect.

Chain of Thyrotropin receptor (Homo sapiens) (P16473 whole entry, looked up): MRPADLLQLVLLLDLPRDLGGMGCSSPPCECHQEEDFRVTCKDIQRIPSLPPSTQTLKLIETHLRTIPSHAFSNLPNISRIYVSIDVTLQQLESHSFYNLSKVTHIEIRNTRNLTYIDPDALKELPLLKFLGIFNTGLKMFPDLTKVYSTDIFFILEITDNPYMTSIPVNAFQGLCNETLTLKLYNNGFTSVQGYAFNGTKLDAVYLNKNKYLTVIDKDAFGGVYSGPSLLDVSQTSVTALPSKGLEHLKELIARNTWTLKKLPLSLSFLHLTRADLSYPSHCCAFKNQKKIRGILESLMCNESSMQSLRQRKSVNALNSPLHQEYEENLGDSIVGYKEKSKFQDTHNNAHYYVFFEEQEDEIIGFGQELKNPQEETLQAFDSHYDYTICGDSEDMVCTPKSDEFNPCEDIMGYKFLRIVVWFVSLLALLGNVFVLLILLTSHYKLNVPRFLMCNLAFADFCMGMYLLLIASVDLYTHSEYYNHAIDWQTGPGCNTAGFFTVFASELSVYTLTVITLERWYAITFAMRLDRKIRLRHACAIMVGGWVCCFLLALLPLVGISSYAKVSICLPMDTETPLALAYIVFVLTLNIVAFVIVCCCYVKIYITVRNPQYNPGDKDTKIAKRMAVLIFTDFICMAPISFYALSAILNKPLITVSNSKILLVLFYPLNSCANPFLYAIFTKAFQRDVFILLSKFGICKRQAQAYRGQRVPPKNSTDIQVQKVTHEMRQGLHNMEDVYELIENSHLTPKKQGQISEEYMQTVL
Chain of Androgen receptor (Homo sapiens) (P10275 whole entry, looked up): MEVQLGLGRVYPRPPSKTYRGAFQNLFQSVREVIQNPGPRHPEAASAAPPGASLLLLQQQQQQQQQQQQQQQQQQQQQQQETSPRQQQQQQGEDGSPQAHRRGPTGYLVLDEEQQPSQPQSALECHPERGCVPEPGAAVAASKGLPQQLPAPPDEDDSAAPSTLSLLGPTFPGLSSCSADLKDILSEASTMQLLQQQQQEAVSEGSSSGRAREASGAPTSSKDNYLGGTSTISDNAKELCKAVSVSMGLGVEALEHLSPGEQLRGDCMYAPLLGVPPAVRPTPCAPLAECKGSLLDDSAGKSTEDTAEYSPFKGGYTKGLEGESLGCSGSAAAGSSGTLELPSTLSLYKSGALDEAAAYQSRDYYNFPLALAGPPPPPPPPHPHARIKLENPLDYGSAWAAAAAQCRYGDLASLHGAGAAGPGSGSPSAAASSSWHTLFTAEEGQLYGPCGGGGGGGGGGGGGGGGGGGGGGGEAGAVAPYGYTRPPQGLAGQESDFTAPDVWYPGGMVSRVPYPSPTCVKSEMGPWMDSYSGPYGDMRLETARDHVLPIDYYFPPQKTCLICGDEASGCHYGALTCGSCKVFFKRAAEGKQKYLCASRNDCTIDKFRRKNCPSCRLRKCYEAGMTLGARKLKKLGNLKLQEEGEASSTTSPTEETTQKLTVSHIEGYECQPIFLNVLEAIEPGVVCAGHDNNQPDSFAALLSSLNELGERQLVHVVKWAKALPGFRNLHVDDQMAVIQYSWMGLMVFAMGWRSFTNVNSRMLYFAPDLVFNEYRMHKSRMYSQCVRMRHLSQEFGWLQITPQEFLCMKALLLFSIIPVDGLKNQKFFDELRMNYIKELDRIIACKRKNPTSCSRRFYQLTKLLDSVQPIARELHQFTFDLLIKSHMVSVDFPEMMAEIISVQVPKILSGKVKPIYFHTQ
Chain of Estrogen receptor beta (Homo sapiens) (Q92731 whole entry, looked up): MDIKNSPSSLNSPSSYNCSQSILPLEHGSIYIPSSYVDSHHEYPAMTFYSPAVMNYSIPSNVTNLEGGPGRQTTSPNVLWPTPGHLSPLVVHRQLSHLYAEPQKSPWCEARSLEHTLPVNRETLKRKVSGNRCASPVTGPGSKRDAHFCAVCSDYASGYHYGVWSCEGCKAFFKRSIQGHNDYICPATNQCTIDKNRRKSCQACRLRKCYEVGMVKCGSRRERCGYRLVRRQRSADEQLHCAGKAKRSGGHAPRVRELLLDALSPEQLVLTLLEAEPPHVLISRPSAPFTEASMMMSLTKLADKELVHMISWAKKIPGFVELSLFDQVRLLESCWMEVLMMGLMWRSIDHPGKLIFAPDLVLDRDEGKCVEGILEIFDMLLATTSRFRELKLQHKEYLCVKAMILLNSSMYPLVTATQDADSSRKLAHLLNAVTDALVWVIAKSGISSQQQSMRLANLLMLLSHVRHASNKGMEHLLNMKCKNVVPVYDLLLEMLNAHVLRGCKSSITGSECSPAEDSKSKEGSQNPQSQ
Chain of Estrogen receptor (Homo sapiens) (P03372 whole entry, looked up): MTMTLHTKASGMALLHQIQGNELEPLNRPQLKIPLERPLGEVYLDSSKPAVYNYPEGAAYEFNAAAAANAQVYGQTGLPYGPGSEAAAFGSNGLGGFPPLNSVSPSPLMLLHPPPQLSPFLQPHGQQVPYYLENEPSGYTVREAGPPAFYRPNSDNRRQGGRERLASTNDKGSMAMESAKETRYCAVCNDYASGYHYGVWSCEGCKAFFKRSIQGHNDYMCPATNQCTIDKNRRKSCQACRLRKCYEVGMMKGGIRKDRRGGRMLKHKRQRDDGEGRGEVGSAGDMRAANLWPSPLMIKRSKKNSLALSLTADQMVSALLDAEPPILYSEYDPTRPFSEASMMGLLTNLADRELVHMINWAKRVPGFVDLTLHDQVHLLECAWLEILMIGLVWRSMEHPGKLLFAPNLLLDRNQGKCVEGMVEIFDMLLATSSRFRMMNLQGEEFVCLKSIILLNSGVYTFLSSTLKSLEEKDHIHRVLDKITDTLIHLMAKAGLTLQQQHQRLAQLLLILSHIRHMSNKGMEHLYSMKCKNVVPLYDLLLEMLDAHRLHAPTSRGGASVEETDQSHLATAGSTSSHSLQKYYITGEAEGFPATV

As to `CCCC[C@H]1CN(CC2CCOCC2)C(=O)OC12CCN(C1(C)CCN(C(=O)c3c(C)ncnc3C)CC1)CC2`, the Potency result in [1], in [2], in test [4], in [5], in [7] and in test [8] was “inactive” in each case. Moreover, the Potency result in test [9], in test [10], in test [11] and in test [12] was “inactive” throughout. Also, the compound was classed as inactive in test [3] and in test [6].

With `CN1CCN(C2=Nc3cc(Cl)ccc3Nc3ccccc32)CC1`, the Potency entry in test [1], in test [2], in test [13], in [14], in test [8] and in test [11] was “inactive” throughout. Also, in [12], the Potency entry was “inactive”. Further, the outcome in test [3] and in test [6] was inactive. In addition, the Potency in test [4] is 13.3 µM (active); in [9], 29.8 µM (active).

Take `NC[C@H]1O[C@H](O[C@H]2[C@H](O)[C@@H](O[C@H]3O[C@H](CO)[C@@H](O)[C@H](N)[C@H]3O)[C@H](N)C[C@@H]2N)[C@H](O)[C@@H](O)[C@@H]1O`: the activity change, negative = cytotoxicity in test [1] is 2.35% [at 8.39 µM]; in [3], 2.31% [at 8.39 µM]; in test [8] it was 1.81% [at 8.39 µM]; in test [9], 5.67% [at 8.39 µM]; in [10], 0.386% [at 8.39 µM]. Further, the viability change, negative = cytotoxic is 1.3% [at 8.39 µM] in [2], -24.3% [at 8.39 µM] in [4] and -30.1% [at 8.39 µM] in test [5]. In [15], the Potency result is “inactive”. For the same compound, the activity change, negative = inhibition in test [13] is -0.959% [at 8.39 µM]; in test [7], -24.7% [at 8.39 µM]; in test [12], -7.09% [at 8.39 µM]. Besides, in test [11], the cAMP activity change was 0.52% [at 8.39 µM, hits give high values].

For `COc1ccccc1OC(=O)Oc1ccccc1OC`, the Potency entry in test [1], in test [2], in test [15], in test [13], in [4] and in [5] was “inactive” in each case. Also, the Potency result in [7], in test [16], in test [8], in [17], in test [11] and in test [12] was “inactive” each time. For the same compound, the compound was called inactive in test [3]. Moreover, the Potency in test [9] is 23.7 µM (active).

In the case of `O=C(CC(=O)c1ccccc1)c1ccccc1`, the Potency result in [1], in test [2], in [5], in test [7], in test [8] and in test [9] was “inactive” in each case. The Potency result in test [10], in test [11] and in [12] was “inactive” each time. Moreover, in [13], the Potency is 2.93 µM (active). In test [3], the compound was called inactive.

For `CCCCC(CC)(CO)CO`, the Potency result in test [1], in test [2], in test [13], in test [4], in [5] and in test [7] was “inactive” throughout. For the same compound, the Potency entry in test [8], in [9], in [10] and in test [12] was “inactive” each time. The outcome in test [3] and in test [6] was inactive.

In the case of `CC(C)CCCC(C)CCO` (stereo not drawn), the Potency entry in test [1], in [18], in [19], in [13], in test [4] and in [5] was “inactive” in each case. Also, the Potency result in [16], in test [8], in test [9], in [17], in test [10] and in test [11] was “inactive” each time. In test [12], the Potency result was “inactive”. Also, the compound was classed as inactive in test [3] and in test [6]. The Potency in test [7] was 61.1 µM (active).

As to `C=CC(=O)OCCOC(=O)CCC(=O)O`, the Potency entry in test [1], in test [2], in test [13], in [4], in [8] and in test [9] was “inactive” throughout. The Potency result in test [10], in test [11] and in test [12] was “inactive” each time. For the same compound, the compound was called inactive in test [3] and in [6]. The Potency in test [7] is 61.1 µM (active).

For the compound `CC(=O)c1c(C)c([N+](=O)[O-])c(C(C)(C)C)c([N+](=O)[O-])c1C`, the Potency entry in test [1], in test [2], in [13], in [4], in test [5] and in [7] was “inactive” in each case. The Potency result in [8], in [9], in test [10], in test [11] and in test [12] was “inactive” each time. Besides, the outcome in [6] was inactive.
